# Hit rate of the full screen: of about 25,000 compounds, about 970 (3.9%) were called active. Not shown: some 8% with an inconclusive outcome. This is one part of a sample in which actives are shown more often than they occur. No rule for the calls is given here.
# Columns and labels:
# Experiment in all cases: Primary Screen for Target Class Profiling of Small Molecule Inhibitors of Methyltransferases
# [1] = molecular target: Catechol O-methyltransferase (Homo sapiens) (UniProt P21964); details: purified enzyme, MTase-Glo SAH luminescence; activity change, negative = inhibition: at 40 µM, stronger effect = lower value; outcome: 40 uM
# Chain of Catechol O-methyltransferase (Homo sapiens) (P21964 whole entry, looked up): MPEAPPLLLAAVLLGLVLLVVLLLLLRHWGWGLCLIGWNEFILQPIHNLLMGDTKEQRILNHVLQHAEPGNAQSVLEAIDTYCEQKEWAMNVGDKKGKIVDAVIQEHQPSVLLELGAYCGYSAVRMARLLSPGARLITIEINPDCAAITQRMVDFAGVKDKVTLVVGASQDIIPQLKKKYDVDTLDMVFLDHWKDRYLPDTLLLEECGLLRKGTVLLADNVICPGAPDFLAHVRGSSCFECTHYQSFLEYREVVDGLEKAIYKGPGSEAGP
# Excerpt: (§1) PI: Matthew D. Hall Ph.D. and Quinlin M. Hanson Ph.D.
# (§2) National Center for Advancing Translational Sciences (NCATS)
# (§3) National Institute of Health (NIH), Rockville, MD
# (§4) Target class profiling (TCP) is a chemical biology approach amenable to investigating understudied biological targets. TCP is achieved by developing a generalizable assay platform and applying it to screen a curated set of compound libraries against representative members of a target class. Small molecule methyltransferases (SMMTase) are a subclass of methyltransferase that act on metabolites to modulate signaling pathways, metabolize xenobiotics, or balance the available methyl pool. We screened four curated libraries totaling 27,574 unique compounds against the SMMTases nicotinamide N-methyltransferase (NNMT), phenylethanolamine N-methyltransferase (PNMT), histamine N-methyltransferase (HNMT), glycine N-methyltransferase (GNMT), catechol O-methyltransferase (COMT), and guanidinoacetate N-methyltransferase (GAMT). The data generated by this TCP can be leveraged for informed tool molecule development. For example, in the associated publication we identified a chemotype of HNMT-selective inhibitors. Additionally, we identified a putative SMMTase-selective inhibitor with potential as a tool molecule for studying broader methyltransferase biology.
# (§5) High-through put screening assays were developed at the National Center for Advancing Translational Science (NCATS) for the enzymes NNMT, PNMT, HNMT, GNMT, COMT, and GAMT. Enzymatic activity was measured as a function of SAM cofactor conversion using the MTase Glo kit (Promega) for all enzymes. All assays were performed in 1536-well format with substrates and SAM concentrations at KM values. Enzyme concentration and assay timing were optimized for 10-20% SAM conversion. Initial screening of 27,574 compounds was done as single-point assays using the highest compound concentration (40 uM). […] These compounds were replated in 11-point dose response and assayed against NNMT, PNMT, HNMT, GNMT, COMT, GAMT, and a counter-assay. The IC50 and efficacy (maximal response) values were determined for each dose-response curve. These values are also accounted for in the area under the curve (AUC) values.
# (§6) PROTOCOL TABLE (as described by Inglese J, Shamu CE and Guy RK. 2007)
# (§7) SEQUENCE No. (e.g., 1, 2, 3, etc.); […] (e.g., Cells, Incubation, Reagent, etc.); VALUE; DESCRIPTION.
# (§8) 1; Reagent; 2 uL; SMMTase Enzyme (2x) in reaction buffer, columns 1- 48.
# (§9) 2; Reagent; 1 uL; SAM (4x) in reaction buffer, columns 1-48.
# (§10) 3; Controls; 23 nL; DMSO in column 4; sinefungin in DMSO (0 uM - 40 uM) in 7-point 1:2 dilution series (n = 2) in column 2.
# (§11) 4; Compounds; 23 nL; Columns 5-48.
# (§12) 5; Reagent; 1 uL; Substrate (4x) in reaction buffer, columns 2-48.
# (§13) 6; Time; 20-30 min; Incubation.
# (§14) 7; Reagent; 1 uL; MTase-Glo reagent (5X), columns 1-48.
# (§15) 8; Time; 30 min; Incubation.
# (§16) 9; Reagent; 5 uL; MTase-Glo Detection reagent, columns 1-48.
# (§17) 10; Time; 30 min; Incubation, luminescence evolution.
# (§18) 11; Detection; Luminescence; ViewLux uHTS Microplate Imager (PerkinElmer).
# (§19) NOTES (numbers refer to Sequence numbers above)
# (§20) 1, 2, 5. White Medium Binding Greiner 1536-well plates (Cat #789175-F, Greiner Bio-One, Monroe, NC); Reaction buffer: 50 mM Tris, pH 8.0, 3 mM MgCl2, 1 mM EDTA, 50 mM NaCl, 1 mM DTT, and 0.1 mg/mL BSA. Evaporation was prevented by covering assay plates with metal lids containing holes to allow gas diffusion.
# (§21) 1. Six SMMTase were profiled: HNMT, GNMT, PNMT, COMT, NNMT, GAMT
# (§22) 5. The corresponding substrate was used for each enzyme: HNMT - 5.3 uM Histamine; GNMT - >500 uM Glycine; PNMT - 16.2 uM Norephinephrine; COMT - 13.7 uM Norephinephrine; NNMT - 3.8 uM Nicotinamide; GAMT - 2.5 uM Guanidinoacetate.6, 8, 10. Room temperature
# (§23) 6. Final reaction conditions: 10 nM COMT, 5 uM SAM, 15 uM norepinephrine, 50 mM Tris, pH 8.0, 3 mM MgCl2, 1 mM EDTA, 50 mM NaCl, 1 mM DTT, and 0.1 mg/mL BSA; refer to tables 2 and S1 for specific timing.
# 8. […]
# [2] = molecular target: Glycine N-methyltransferase (Homo sapiens) (UniProt Q14749); details: purified enzyme, MTase-Glo SAH luminescence; measured here: GNMT inhibition; at 40 µM; stronger effect = lower value
# Chain of Glycine N-methyltransferase (Homo sapiens) (Q14749 whole entry, looked up): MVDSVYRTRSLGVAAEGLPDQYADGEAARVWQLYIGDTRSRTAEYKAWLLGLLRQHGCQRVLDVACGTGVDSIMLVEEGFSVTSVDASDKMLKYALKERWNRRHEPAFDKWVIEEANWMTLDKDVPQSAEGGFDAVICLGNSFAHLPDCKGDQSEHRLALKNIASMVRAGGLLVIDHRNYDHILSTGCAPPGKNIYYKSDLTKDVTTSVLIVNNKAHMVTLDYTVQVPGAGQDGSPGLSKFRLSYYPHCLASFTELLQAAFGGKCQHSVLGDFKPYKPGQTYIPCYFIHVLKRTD
# Excerpt: as §1, §2, §3, §4, §5, §6, §7, §8, §9, §10, §11, §12, §13, §14, §15, §16, §17, §18, §19, §20, §21, §22, §23
# 8. […]
# [3] = molecular target: Guanidinoacetate N-methyltransferase (Homo sapiens) (UniProt Q14353); details: purified enzyme, MTase-Glo SAH luminescence; measured here: GAMT inhibition; at 40 µM; stronger effect = lower value
# Excerpt: as §1, §2, §3, §4, §5, §6, §7, §8, §9, §10, §11, §12, §13, §14, §15, §16, §17, §18, §19, §20, §21, §22, §23
# 8. […]
# [4] = molecular target: Histamine N-methyltransferase (Homo sapiens) (UniProt P50135); details: purified enzyme, MTase-Glo SAH luminescence; measured here: HNMT inhibition; at 40 µM; stronger effect = lower value
# Chain of Histamine N-methyltransferase (Homo sapiens) (P50135 whole entry, looked up): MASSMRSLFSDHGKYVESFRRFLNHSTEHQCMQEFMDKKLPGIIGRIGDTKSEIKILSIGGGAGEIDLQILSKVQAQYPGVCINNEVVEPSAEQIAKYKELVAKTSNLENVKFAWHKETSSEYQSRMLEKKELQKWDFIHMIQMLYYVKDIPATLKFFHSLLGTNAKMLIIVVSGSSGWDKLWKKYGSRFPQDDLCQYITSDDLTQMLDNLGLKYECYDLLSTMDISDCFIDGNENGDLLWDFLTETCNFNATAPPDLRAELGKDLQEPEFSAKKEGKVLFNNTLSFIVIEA
# Excerpt: as §1, §2, §3, §4, §5, §6, §7, §8, §9, §10, §11, §12, §13, §14, §15, §16, §17, §18, §19, §20, §21, §22, §23
# 8. […]
# [5] = molecular target: Nicotinamide N-methyltransferase (Homo sapiens) (UniProt P40261); details: purified enzyme, MTase-Glo SAH luminescence; measured here: NNMT inhibition; at 40 µM; stronger effect = lower value
# Chain of Nicotinamide N-methyltransferase (Homo sapiens) (P40261 whole entry, looked up): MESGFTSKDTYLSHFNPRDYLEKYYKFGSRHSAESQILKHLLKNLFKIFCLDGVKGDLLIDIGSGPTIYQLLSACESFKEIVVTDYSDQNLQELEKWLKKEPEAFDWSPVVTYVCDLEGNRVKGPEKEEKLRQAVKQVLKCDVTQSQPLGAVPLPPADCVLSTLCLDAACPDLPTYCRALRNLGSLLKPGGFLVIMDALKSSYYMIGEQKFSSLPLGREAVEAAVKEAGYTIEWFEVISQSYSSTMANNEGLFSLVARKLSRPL
# Excerpt: as §1, §2, §3, §4, §5, §6, §7, §8, §9, §10, §11, §12, §13, §14, §15, §16, §17, §18, §19, §20, §21, §22, §23
# 8. […]
# [6] = molecular target: Phenylethanolamine N-methyltransferase (Homo sapiens) (UniProt P11086); details: purified enzyme, MTase-Glo SAH luminescence; measured here: PNMT inhibition; at 40 µM; stronger effect = lower value
# Chain of Phenylethanolamine N-methyltransferase (Homo sapiens) (P11086 whole entry, looked up): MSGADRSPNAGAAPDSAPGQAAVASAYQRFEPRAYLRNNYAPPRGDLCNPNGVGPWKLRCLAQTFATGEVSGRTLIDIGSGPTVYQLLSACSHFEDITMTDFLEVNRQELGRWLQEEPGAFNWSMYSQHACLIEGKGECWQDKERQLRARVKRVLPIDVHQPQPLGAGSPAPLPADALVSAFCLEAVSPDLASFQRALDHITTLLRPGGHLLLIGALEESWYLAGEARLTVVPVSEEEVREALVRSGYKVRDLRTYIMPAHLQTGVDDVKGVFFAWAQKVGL
# Excerpt: as §1, §2, §3, §4, §5, §6, §7, §8, §9, §10, §11, §12, §13, §14, §15, §16, §17, §18, §19, §20, §21, §22, §23
# 8. […]
# % is scaled to controls: 0 for no effect and ±100 for the full control effect.
Compound,"activity change, negative = inhibition [1]","activity change, negative = inhibition [2]","activity change, negative = inhibition [3]","activity change, negative = inhibition [4]","activity change, negative = inhibition [5]","activity change, negative = inhibition [6]"
O=C(NCc1ccc2c(c1)OCO2)c1sc(=S)n2c1[nH]c(=O)c1ccccc12,-20.2% (active),-52.7%,0%,-2.67%,-35.9%,-28.2%
CCn1ccnc1CN(C)C(=O)c1cc(COc2ccccc2F)[nH]n1,4.03% (inactive),-2.18%,-0.135%,-1.52%,-4%,-1.63%
CCCCNC(=O)CCc1nnc2n(CC(C)C)c(=O)c3ccccc3n12,3.12% (inactive),-1.98%,4.49%,5.26%,4.71%,-0.917%
CCOC(=O)c1cc2n(n1)CC(C)(C(=O)NCc1ccc(F)cc1)N(Cc1ccccc1OC)C2=O (centres undefined),-3.88% (inactive),-3.75%,3.18%,0.898%,-7.43%,-5.73%
CCc1cccc(NC(=O)Cn2c(=O)oc3cc(S(=O)(=O)N4CCC(C)CC4)ccc32)c1,0.729% (inactive),-4.13%,4.45%,-8.18%,-16.8%,-14.1%
C=C1C(=O)O[C@@H]2[C@H]1CC[C@H](C)[C@]1(CCC(=O)O1)C2(C)O (some centres undefined),-16.8% (inactive),0%,7.54%,11.3%,-3.81%,5.47%
CC(C)CCn1c(=O)c2ccccc2n2c(CCC(=O)NCCc3ccccc3)nnc12,3.9% (inactive),-7.17%,0%,6.82%,-15%,0.405%
COc1cc(N)c(Cl)cc1C(=O)NC[C@@H]1CCN2CCC[C@@H]12,-17.2% (inactive),-4.41%,-14.1%,-11.2%,-21.4%,-18.4%
COc1cc(NC(=O)CSc2nnc3n(CC(C)C)c(=O)c4ccccc4n23)cc(OC)c1,1.19% (inactive),0.652%,4.16%,4.88%,0.518%,1.8%
NCCCC(=O)N1CCN(C2CCNCC2)C(=O)C1,-0.26% (inactive),-0.497%,-3.99%,1.59%,-1.96%,0.025%
COc1ccccc1CN1C(=O)c2cc3sccc3n2CC1(C)C(=O)NC1CCCC(C)C1C (centres undefined),4.18% (inactive),1.88%,0%,3.67%,-3.12%,1.29%
COCCCn1c(=O)[nH]c2cccnc21,-9.36% (inactive),-5.17%,-6.2%,-1.12%,-14.7%,9.39%
CN(CCCNC(=O)CCCc1nnc2n3nc(-c4ccccc4)nc3c3ccccc3n12)Cc1ccccc1,-4.54% (active),-16.6%,1.44%,-57.9%,0.458%,-4.78%
Cc1nonc1OCCn1ccnc1-c1cn(C2CCNCC2)nn1,0.411% (inactive),-2.5%,-0.534%,-2.48%,-2.16%,-1.03%
CC(C)(C)c1ccc(S(=O)(=O)NCc2ccc(C(=O)Nc3cccnc3)cc2)cc1,-2.26% (inactive),-3.93%,-2.21%,-1.56%,-14.6%,-7.18%
Cc1cnc(C2CCC2)n1C1CCN(C(=O)CCC2CCCC2)CC1,-0.614% (active),-2.95%,3.19%,-52.2%,-10.2%,12.5%
O=S(=O)(c1ccc2[nH]c3c(c2c1)CCCC3)N1CCN(Cc2ccccc2)CC1,4.94% (inactive),5.6%,0%,5.93%,5.54%,4.34%

Compound,"activity change, negative = inhibition [1]","activity change, negative = inhibition [2]","activity change, negative = inhibition [3]","activity change, negative = inhibition [4]","activity change, negative = inhibition [5]","activity change, negative = inhibition [6]"
CCOC(=O)c1cc2n(n1)CC(C)(C(=O)NC1CCCC1)N(c1ccc(C)c(C)c1)C2=O (centres undefined),1.75% (inactive),4.07%,4.83%,3.71%,1.82%,2.03%
Cc1cc2c(cc3n2CC(C)(C(=O)NC2CCCCC2)N(C2CCCCCC2)C3=O)o1 (centres undefined),3.65% (inactive),2.96%,9.51%,3.49%,-0.25%,-2.76%
Cn1nccc1C(=O)NC1CCCN(c2cc(N3CCCC3)ncn2)C1 (centres undefined),-8.51% (inactive),-8.51%,-10.5%,-21.6%,-17.7%,-11.9%
CC1CCCC(NC(=O)C2(C)Cn3c(nc4ccccc43)C(=O)N2Cc2ccc(Cl)cc2)C1C (centres undefined),1.59% (inactive),-0.93%,1.75%,0.57%,2.43%,-2.27%
O=C(C1CC1)N1CCn2c(nn(-c3ccc(F)cc3)c2=O)C1,-5% (inactive),-3.41%,-8.31%,-2.04%,-9.2%,-5.36%
CC(C)CNc1ccnc(NCc2csc(-c3ccccc3)n2)n1,-4.4% (active),-6.48%,6.91%,-83.3%,-36.8%,-16.1%
O=C(NCC1CCCCC1)c1cc(-c2cc(Cl)cc(Cl)c2)c2nncn2n1,-5.12% (inactive),-8.77%,-5.46%,-7.54%,-13.3%,-2.36%
Cc1cc2c(cc3n2CC(C)(C(=O)NC2CCCCCC2)N(Cc2cccs2)C3=O)o1 (centres undefined),-1.18% (inactive),-9.3%,4.66%,-6.23%,-21%,-2.94%
Cc1noc(C)c1S(=O)(=O)NCCC1CN(c2cnn(C)c(=O)c2)CCO1 (centres undefined),4.53% (inactive),-1.17%,-2.35%,0.773%,-1.18%,5.68%
O=C(Cn1nc2n(Cc3ccc(F)cc3)c(=O)c3ccccc3n2c1=O)c1cccc(Cl)c1,5.66% (inactive),4.51%,0%,7.94%,-8.66%,4.49%
Cn1nccc1C(=O)N1CCC(Cc2nc(C3CC3)n[nH]2)C1 (centres undefined),-2.8% (inactive),-3.99%,-1.84%,-1.69%,-5.4%,-4.14%
CC(C)Cn1c(=O)c2ccccc2n2c(=O)n(Cc3ccccc3Cl)nc12,3.16% (inactive),2.72%,1.02%,6.97%,-2.52%,3.52%
CCNC(=O)N1CC[C@H]2CC(=O)N(Cc3cccnc3)CC[C@H]2C1,-8.99% (inactive),-6.64%,-7.68%,-5.27%,-14.8%,-11.5%
COc1ccc(S(=O)(=O)N2CCCCC2c2n[nH]c(C)n2)cc1 (centres undefined),12.4% (inactive),15.6%,2.87%,11.2%,10.1%,11.2%
Cc1nc2c(c(-c3ccc(O)cc3)n1)CN(C(=O)c1ccccc1C)CCC2,-2.56% (inactive),-6.74%,-3.52%,-0.862%,-11.6%,-8.96%
CCn1cc(S(=O)(=O)N2CCC(C3CCN(C(=O)NC)CC3)C2)cn1 (centres undefined),-3.73% (inactive),-4.19%,-5.14%,-1.51%,-10.1%,9.89%
CC(F)(F)CN1CCOc2c(nn(-c3ccccc3Cl)c2-c2ccc(Cl)cc2)C1=O,-4.89% (active),-72.3%,-2.43%,-6.67%,-49.1%,-14.4%

# From PubChem BioAssay AID1745853 (National Center for Advancing Translational Sciences (NCATS), 2022)
